The values below come from PubChem BioAssay (NCI).

The panel holds about 83,000 compounds, 20% with a hit somewhere; the sample as a whole holds those more often.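 Plates (96-well) were seeded with cells, treated with compound at one concentration, and incubated for 48 hours before percent growth was determined.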 Calls of active or inactive are those of the source. Rule for the calls: active = growth percent below 10; inactive = the rest.

The test has as its system T-47D breast. The experiment in a line: NCI-60 one-dose screen, 48 h (100 = growth as untreated, 0 = no growth, -100 = all killed). Particulars: 10 µM.
Take `Cc1n[nH]c(C)c1N=Nc1cccc2c1C(=O)c1ccccc1C2=O`: the growth was 79.3% (inactive). Turning to `O=C(CCCCNC(=O)c1nc(-c2ccccc2)n(-c2ccccc2)n1)NO`, the growth is 35% (inactive). `Cc1c(Cl)cccc1NC(=O)CN1CCOCC1`: the growth was 96.1% (inactive).

For `COc1ccc2nc3cc(Cl)ccc3c(N)c2c1`, the growth was -82% (active). Take `Cc1ccc(C(=O)/C=C/c2ccccc2)s1`: the growth was 141% (inactive). Under `CC(=O)/C(=C/c1ccc(Br)cc1)C(=O)c1ccccc1` stands 86.5% (inactive); under `CN1C(=O)C2(Nc3cc(Cl)ccc3S2)c2cc(Cl)ccc21` (stereo not given), 71.6% (inactive). Under `COc1cc(CNC(=O)C2CSC3(C)c4ccccc4C(=O)N23)cc(OC)c1OC` (stereo not given) stands 87.2% (inactive); under `Brc1ccc2c(c1)-c1ccccc1C1=NCCN12`, -0.518% (active); under `COc1cc(-c2nn(-c3ccc(NC(=O)NCCNS(=O)(=O)c4ccc(F)cc4)cc3)cc2-c2ccncc2)ccc1Cl`, 34.8% (inactive). Take `Cc1cc(Cl)ccc1Nc1nc(C(F)(F)F)ccc1C(=O)N/N=C/c1cccc(O)c1`: the growth was 39.8% (inactive). On to `CS(=O)(=O)c1nccc(-c2c(-c3cccc(OCc4ccc(F)cc4)c3)nc3sccn23)n1`, for which the growth is 71.6% (inactive).

`COc1cc(/C=C/c2cc(/C=C/c3ccc(O)c(OC)c3)n(C(=O)Nc3ccc(C)cc3)n2)ccc1O`: the growth was 5.65% (active). Under `CCCN(CCC)C(=O)[C@H](CC)[C@@H]1CC[C@@H](C)[C@@H]([C@H](C)[C@@H](O)[C@@H](C)C(=O)[C@H](CC)C2O[C@]3(C=C[C@@H](O)[C@]4(CC[C@@](C)([C@H]5CC[C@](O)(CC)[C@H](C)O5)O4)O3)[C@H](C)C[C@@H]2C)O1` (stereo not given in full) stands 11.1% (inactive). For `COc1cc2cc(Oc3ccc(NC(=O)c4cccc(C(F)(F)F)c4)cc3)c(C)nc2cc1OC`, the growth was 91.6% (inactive). Then `CCc1cc(Cl)c(OC)c(C(=O)NCC2CCCN2CC)c1O` (stereo not given), with 80.9% (inactive); and `CN1CCc2c(sc3nc4n(-c5ccc(Cl)cc5)cnn4c(=O)c23)C1`, with 91.8% (inactive).

Regarding `O=C(N/N=C/c1ccc([N+](=O)[O-])cc1)c1ccccc1Nc1cccc(C(F)(F)F)c1`, the growth is 95.1% (inactive). With `COc1ccc(/C=C2\CCCC3=C2NC(N)=NC3c2ccc(OC)c(OC)c2)cc1OC` (stereo not given), the growth was 78.6% (inactive). Regarding `CCOC(=O)CN(c1sc(C)c(C)c1C(=O)OCC)S(=O)(=O)c1ccc(C)cc1`, the growth is 88.5% (inactive). Then `CC(=O)OC1CC2C(C)(C)CCC[C@]2(C)C2=C1C(O)=C(C(C)C)C(=O)C2=O` (stereo not given in full), with 0.0935% (active); and `CCC(=O)OC1CCC2C3CCC(=O)OC3C(C)(CCC(=O)O)CC12C` (stereo not given), with 37.7% (inactive); and `O=[N+]([O-])c1ccc(NCSc2ccc(Cl)cc2)cc1`, with 92.8% (inactive).

With `CNC(=O)c1cn(C2CC2)c2cc(N3CCN(C(=O)c4cc(OC)c(OC)c(OC)c4)CC3)c(F)cc2c1=O`, the growth is 79% (inactive). Under `CCCCN(CCCC)C(=O)[C@H](CC)[C@@H]1CC[C@@H](C)[C@@H]([C@H](C)[C@@H](O)[C@@H](C)C(=O)[C@H](CC)C2O[C@]3(C=CC(=O)[C@]4(CC[C@@](C)([C@H]5CC[C@](O)(CC)[C@H](C)O5)O4)O3)[C@H](C)C[C@@H]2C)O1` (stereo not given in full) stands 20.7% (inactive). On to `CCn1c2ccc(O)cc2c2c(C)c3c[n+](C)ccc3c(C)c21`, for which the growth is -6.62% (active). As for `COc1ccc(Cl)cc1Nc1nc(C(F)(F)F)ccc1C(=O)N/N=C/c1cc(OC)c(OC)c(OC)c1`, the growth is 29.7% (inactive). Under `O=C(CI)OCC(COC(=O)CI)OC(=O)CI` stands 35.4% (inactive). Consider `COc1ccc(-c2cc(-c3ccc(OC)c(OC)c3)nc(SCCCC(=O)NO)n2)cc1`, for which the growth was 4.26% (active). Under `O=C(CSc1nnc(-c2ccc(Cl)cc2)o1)Nc1ccc(C(=O)/C=C/c2ccc(Cl)cc2)cc1` stands 98.6% (inactive); under `CCOc1ccccc1/C=N\N=C(\N)N/N=C/c1ccccc1OCC`, 14.8% (inactive). On to `CCCc1cn(CC(=O)Nc2nc3ccccc3s2)nn1`, for which the growth was 102% (inactive).

Consider `Fc1ccc(C(c2ccc(F)cc2)C(Cl)Cl)cc1`, for which the growth was 110% (inactive).

In the case of `COc1ccc2c(c1)CC=C1[C@@H]2CC[C@]2(C)C(=O)/C(=N/O)C[C@@H]12`, the growth is 90.2% (inactive).

For `Cc1ccc(Cl)cc1NC(=O)CCl`, the growth was 77.6% (inactive). `O=C(CCCSc1nc(-c2ccccc2)cc(-c2ccc(Cl)cc2)n1)NO`: the growth is 23.3% (inactive).

Turning to `CC(=O)N[C@H](C(=O)N[C@@H](CCCNC(=N)N)C(=O)N[C@@H](CCCCN)C(=O)N[C@@H](CCCNC(=N)N)C(=O)N[C@]1(C)CCCCCC/C=C\CCC[C@@](C)(C(=O)N[C@@H](CCCNC(=N)N)C(=O)N[C@@H](CCC(=O)O)C(=O)N[C@@H](CC(C)C)C(=O)N[C@H](C(=O)N[C@@H](CCC(=O)O)C(N)=O)C(C)C)NC(=O)[C@H](CCC(N)=O)NC(=O)[C@H](CC(C)C)NC(=O)[C@H](CC(C)C)NC(=O)[C@H](CCCNC(=N)N)NC(=O)[C@H](CCCNC(=N)N)NC(=O)[C@H](CC(C)C)NC1=O)C(C)C`, the growth is -35.7% (active). Under `COc1ccc(-c2cc(-c3ccccc3)nc(SCCCC(=O)NO)n2)cc1` stands -1.07% (active); under `COc1ccc(C(=O)N2C=Cc3ccccc3C2C#N)cc1` (stereo not given), 90.8% (inactive). Regarding `COc1ccc(-c2cc(-c3ccc(Cl)cc3)nc(SCCCC(=O)NO)n2)cc1OC`, the growth was 15% (inactive).
